Assay outcomes as filed in PubChem BioAssay.
Shown are actives, neighbours in structure and some others; about 12% of the full set was active somewhere.
USP28 block – inhibitors of human USP28 deubiquitinase; Ubiquitin carboxyl-terminal hydrolase 28 (Homo sapiens), Q96RU2; purified USP28, Ub-rhodamine cleavage fluorescence, 30 min; inhibition, % at 25 µM; 3% of 47,000 active; AID 1645857, 2021
USP17 inh – inhibitors of human USP17 deubiquitinase; 6.5% of 47,000 active; AID 1645855, 2021; Ubiquitin carboxyl-terminal hydrolase 17-like protein 5 (Homo sapiens), A8MUK1; inhibition, % at 50 µM; purified USP17, Ub-rhodamine cleavage fluorescence, 3 h
OTUD3 block – inhibitors of human OTUD3 deubiquitinase | 0.7% of 47,000 active | purified OTUD3, Ub-rhodamine fluorescence, 2 h | OTU domain-containing protein 3 (Homo sapiens), Q5T2D3 | inhibition, % at 25 µM
USP30 inh – inhibitors of human USP30 deubiquitinase | purified USP30, Ub-rhodamine cleavage fluorescence | inhibition, % at 25 µM | 5.3% of 47,000 active
Target sequence (Q70CQ3 whole entry, looked up): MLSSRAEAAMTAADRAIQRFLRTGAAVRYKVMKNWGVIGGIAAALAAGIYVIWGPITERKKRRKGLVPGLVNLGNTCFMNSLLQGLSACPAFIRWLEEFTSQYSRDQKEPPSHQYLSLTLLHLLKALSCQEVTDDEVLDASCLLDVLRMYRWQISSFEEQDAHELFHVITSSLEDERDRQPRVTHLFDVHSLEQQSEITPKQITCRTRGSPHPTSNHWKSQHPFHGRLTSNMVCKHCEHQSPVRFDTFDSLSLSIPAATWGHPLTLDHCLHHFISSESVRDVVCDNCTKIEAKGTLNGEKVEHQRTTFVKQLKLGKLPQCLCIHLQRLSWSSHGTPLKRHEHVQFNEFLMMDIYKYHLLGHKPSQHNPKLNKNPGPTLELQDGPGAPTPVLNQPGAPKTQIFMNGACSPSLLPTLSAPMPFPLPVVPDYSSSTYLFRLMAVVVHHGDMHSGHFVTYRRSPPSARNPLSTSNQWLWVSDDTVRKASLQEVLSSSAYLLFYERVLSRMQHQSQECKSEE
Active calls of the source: *. Cut-off read from the data, not from the text of the source: active = inhibition above about 30%; inactive = the rest.

Results for CCCC1Cc2c(sc3nc(SCC)nc(N)c23)CO1 (stereo unspecified) ?
USP28 block: -14; USP17 inh: 81*; OTUD3 block: 0; USP30 inh: 0

What do the screens show for `COCC(=O)N1CCCC1c1cc(Nc2ncccc2C)nc(C)n1` (stereo unspecified)?
USP28 block: 4; USP17 inh: 7; OTUD3 block: 6; USP30 inh: 8

What do the screens show for `COc1cnc(-c2ccccn2)nc1Sc1ccccc1Cl`?
USP28 block: 5; USP17 inh: 39*; OTUD3 block: 26; USP30 inh: 87*

How did Cc1ccc(S(=O)(=O)N2CC(C)C(=O)Nc3ccccc32)cc1 (stereo unspecified) do in these assays?
USP28 block: -1; USP17 inh: -6; OTUD3 block: -6; USP30 inh: -8

Results for COCCN1C(=O)c2ccccc2C(C(=O)NCc2ccc(OC)cc2)C12CCCCC2 (stereo unspecified) ?
USP28 block: -4; USP17 inh: -5; OTUD3 block: 0; USP30 inh: 3

What do the screens show for `COc1ccc(-n2cc(C(=O)NCc3ccc4c(c3)OCO4)c3ccccc3c2=O)cc1`?
USP28 block: 26; USP17 inh: 0; OTUD3 block: 0; USP30 inh: 54*

How did O=C1N(c2ccccc2)C2CS(=O)(=O)CC2N1c1ccc([N+](=O)[O-])cc1 (stereo unspecified) do in these assays?
USP17 inh: 30*; OTUD3 block: 1

What do the screens show for `Cc1noc(CN2CCC(C3CCCCCN3S(=O)(=O)c3ccccc3)CC2)n1` (stereo unspecified)?
USP28 block: -6; USP17 inh: -5; OTUD3 block: -8; USP30 inh: -10

What do the screens show for `O=C1CC(c2ccco2)Cc2[nH]c(=O)c(C(=O)Nc3ccc(Cl)cc3)cc21` (stereo unspecified)?
USP28 block: 35*; USP17 inh: 60*; OTUD3 block: 20; USP30 inh: -36

Results for C[C@H](NC(=O)Cc1ccccc1F)c1nc2cc(-c3ccccc3F)ncn2n1 ?
USP28 block: 37*; USP17 inh: 42*; OTUD3 block: 36*; USP30 inh: 64*

How did CCCCCC(O)/C=C/C(O)C(O)CCCCCCCC(=O)O (stereo unspecified) do in these assays?
USP28 block: -4; USP17 inh: -5; OTUD3 block: -10; USP30 inh: -14

What do the screens show for `O=C(c1cc(-c2ccccn2)nc2cc(F)ccc12)N1CCOCC1`?
USP28 block: -6; USP17 inh: -8; OTUD3 block: -4; USP30 inh: 6

Results for CCOc1ccc2ccccc2c1C(=O)N1CC(=O)Nc2ccc(C)cc2C1c1ccc(F)cc1 (stereo unspecified) ?
USP28 block: 17; USP17 inh: 9; OTUD3 block: -1; USP30 inh: 43*

How did COc1cccc(NC(=O)C2C3C=CC4(O3)C2C(=O)N(CCc2ccccc2Cl)C4C(=O)NC2CCCCC2)c1 (stereo unspecified) do in these assays?
USP28 block: -1; USP17 inh: 39*; OTUD3 block: 32*; USP30 inh: 39*

What do the screens show for `O=C1NC2(CCN(S(=O)(=O)c3ccc(F)cc3F)CC2)Nc2ccccc21`?
USP28 block: 12; USP17 inh: 0; OTUD3 block: 3; USP30 inh: 22

How did Cc1ccc2c(c1)N(CCCC(=O)Nc1ccccc1C(F)(F)F)C(=O)CO2 do in these assays?
USP28 block: -46; USP17 inh: -51; OTUD3 block: -48; USP30 inh: -241

Results for c1ccc2c(-c3nc(C4CC4)no3)nnc(NCCCN3CCOCC3)c2c1 ?
USP28 block: 14; USP17 inh: 9; OTUD3 block: 18; USP30 inh: 36*

What do the screens show for `Cc1ccc2[nH]c(=O)c(-c3noc(-c4ccc([N+](=O)[O-])cc4)n3)cc2c1`?
USP28 block: 10; USP17 inh: 48*; OTUD3 block: 10; USP30 inh: 42*

How did Cc1cc(-c2ccc(S(=O)(=O)NC3CC3)s2)on1 do in these assays?
USP28 block: 3; USP17 inh: -5; OTUD3 block: -3; USP30 inh: 3

Results for CCN(CC)CCN1C(=O)C2C(C(=O)Nc3ccc(Cl)c(Cl)c3)C3C=CC2(O3)C1C(=O)NC1CCCCC1 (stereo unspecified) ?
USP28 block: 5; USP17 inh: -33; OTUD3 block: 5; USP30 inh: 9

What do the screens show for `O=C(Nc1ccccc1)C1CCN(S(=O)(=O)c2ccc3c(c2)OCCCO3)CC1`?
USP28 block: 8; USP17 inh: 3; OTUD3 block: 7; USP30 inh: 15

What do the screens show for `c1ccc(-c2cc3c(NCC4CCCO4)ncnc3s2)cc1` (stereo unspecified)?
USP28 block: 0; USP17 inh: -2; OTUD3 block: 0; USP30 inh: -4

How did Cc1ccc(Cl)cc1N(Cc1ccc(C(=O)N2CCOCC2)cc1)S(=O)(=O)c1ccccc1 do in these assays?
USP28 block: 16; OTUD3 block: 11; USP30 inh: 50*

How did N#Cc1ccc(NC(=O)N2CCC(c3nc4c(nnn4Cc4ccc(F)cc4)c(=O)[nH]3)CC2)cc1 do in these assays?
USP28 block: 29; USP17 inh: 30*; OTUD3 block: 6; USP30 inh: 30*

What do the screens show for `O=S(=O)(Nc1ccc(N2CCCCC2)cc1)c1ccccc1F`?
USP28 block: -20; USP17 inh: 34*; OTUD3 block: -24; USP30 inh: -68

How did O=C(Cn1nnc2ccccc21)N1CCOC2(CC=CCN(Cc3ccccc3)C2=O)C1 (stereo unspecified) do in these assays?
USP28 block: -11; USP17 inh: -7; OTUD3 block: -7; USP30 inh: -5

What do the screens show for `CCCn1nnc2cc(S(=O)(=O)N3CCCC(C(=O)NCCc4ccco4)C3)ccc21` (stereo unspecified)?
USP28 block: 10; USP17 inh: 39*; OTUD3 block: 7; USP30 inh: -52

What do the screens show for `Cc1nc2ccc(C(=O)Nc3cc(Cl)cc4cccnc34)cc2nc1C`?
USP28 block: 10; USP17 inh: 63*; OTUD3 block: 9; USP30 inh: -12

What do the screens show for `COc1ccc(C(=O)OCC(=O)N2CCC(Cc3ccccc3)CC2)cc1[N+](=O)[O-]`?
USP28 block: 36*; USP17 inh: 11; OTUD3 block: 7; USP30 inh: 46*

What do the screens show for `O=c1[nH]c(=O)c2c(-c3cccc4ccccc34)ccnc2[nH]1`?
USP28 block: -2; USP17 inh: 4; OTUD3 block: -16; USP30 inh: 1

What do the screens show for `Cc1ccc(-c2cc(=O)n(CC(=O)Nc3ccc(C(C)C)cc3)cn2)cc1`?
USP28 block: -9; USP17 inh: 38*; OTUD3 block: 9; USP30 inh: 48*

What do the screens show for `COc1ccc(C(=O)Nc2ccc3c(N4CCOCC4)ncnc3c2)cc1`?
USP28 block: 3; USP17 inh: -12; OTUD3 block: -12; USP30 inh: -19

What do the screens show for `CCOc1ccccc1NC(=O)N1CCCN(c2ncccc2C#N)CC1`?
USP28 block: 6; USP17 inh: 6; OTUD3 block: 10; USP30 inh: 5

Results for Cc1cc2nc(N3CCN(C(=O)c4ccccc4)CC3)c3ccccc3n2n1 ?
USP28 block: 4; USP17 inh: 16; OTUD3 block: 6; USP30 inh: 34*
